Drawing on PMC10313818, this text covers cross-linked residues for 24 substances.

Targets include ACACA (UniProt Q13085); COX7C (UniProt P15954); HSDL2 (UniProt Q6YN16); IDH3G (UniProt P51553); ADCK1 (UniProt Q86TW2); ALDH3A2 (UniProt P51648); APOO (UniProt Q9BUR5); ATP5PF (UniProt P18859); COQ3 (UniProt Q9NZJ6); GUF1 (UniProt Q8N442); HADHA (UniProt P40939); MTRF1L (UniProt Q9UGC7); NOCT (UniProt Q9UK39); OGDH (UniProt Q02218); OGDHL (UniProt Q9ULD0); PDSS1 (UniProt Q5T2R2); PHB2 (UniProt Q99623); PMPCA (UniProt Q10713); PRDX6 (UniProt P30041); RMND1 (UniProt Q9NWS8); SAMM50 (UniProt Q9Y512); SDHA (UniProt P31040); SIRT3 (UniProt Q9NTG7); SLC25A19 (UniProt Q9HC21); SPRYD4 (UniProt Q8WW59); TBRG4 (UniProt Q969Z0); TUFM (UniProt P49411).

Common to all, as to assay: cross-linking mass spectrometry
Holding throughout (conditions): not determined

Sequence of MACROD1, Q9BQ69 (Q9BQ69 whole entry): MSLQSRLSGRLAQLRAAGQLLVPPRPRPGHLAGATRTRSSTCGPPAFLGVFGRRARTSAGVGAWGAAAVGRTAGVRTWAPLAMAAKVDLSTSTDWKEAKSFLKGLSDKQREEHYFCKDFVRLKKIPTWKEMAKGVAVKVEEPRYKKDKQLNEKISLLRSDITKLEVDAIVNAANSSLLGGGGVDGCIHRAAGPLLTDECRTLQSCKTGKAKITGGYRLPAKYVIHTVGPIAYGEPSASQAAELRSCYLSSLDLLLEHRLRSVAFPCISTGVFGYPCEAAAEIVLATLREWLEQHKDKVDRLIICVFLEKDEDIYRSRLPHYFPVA
Sequence of BPHL, Q86WA6 (Q86WA6 whole entry): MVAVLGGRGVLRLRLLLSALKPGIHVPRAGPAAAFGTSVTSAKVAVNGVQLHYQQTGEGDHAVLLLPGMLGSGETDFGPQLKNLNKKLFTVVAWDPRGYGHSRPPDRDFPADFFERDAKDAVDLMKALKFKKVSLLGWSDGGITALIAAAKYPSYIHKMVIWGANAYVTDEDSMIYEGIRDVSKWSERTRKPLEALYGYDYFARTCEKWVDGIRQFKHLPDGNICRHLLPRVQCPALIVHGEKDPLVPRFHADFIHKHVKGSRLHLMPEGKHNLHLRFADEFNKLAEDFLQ
Sequence of COX7C (P15954 whole entry): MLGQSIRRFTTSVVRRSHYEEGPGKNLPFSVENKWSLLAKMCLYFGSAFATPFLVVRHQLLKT
Sequence of APOO (Q9BUR5 whole entry): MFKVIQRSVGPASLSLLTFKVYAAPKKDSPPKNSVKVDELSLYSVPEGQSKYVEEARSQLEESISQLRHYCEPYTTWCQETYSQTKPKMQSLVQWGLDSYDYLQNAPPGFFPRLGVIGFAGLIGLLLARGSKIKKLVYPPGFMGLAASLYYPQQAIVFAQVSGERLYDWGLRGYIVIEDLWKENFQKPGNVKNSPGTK
Sequence of ALDH3A2 (P51648 whole entry): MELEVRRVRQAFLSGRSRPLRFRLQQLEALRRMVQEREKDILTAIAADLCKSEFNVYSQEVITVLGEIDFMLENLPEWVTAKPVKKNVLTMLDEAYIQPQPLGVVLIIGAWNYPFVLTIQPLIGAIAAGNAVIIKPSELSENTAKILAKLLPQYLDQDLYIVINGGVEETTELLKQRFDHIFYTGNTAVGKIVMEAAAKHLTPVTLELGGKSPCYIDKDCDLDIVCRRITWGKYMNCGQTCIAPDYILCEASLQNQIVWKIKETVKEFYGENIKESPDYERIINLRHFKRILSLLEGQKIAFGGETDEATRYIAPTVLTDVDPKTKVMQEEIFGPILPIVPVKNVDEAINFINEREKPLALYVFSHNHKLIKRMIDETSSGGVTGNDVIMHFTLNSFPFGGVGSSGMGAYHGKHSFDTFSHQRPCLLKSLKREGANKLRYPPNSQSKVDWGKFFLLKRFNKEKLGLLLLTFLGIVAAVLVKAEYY
Sequence of ACSM4, P0C7M7 (P0C7M7 whole entry): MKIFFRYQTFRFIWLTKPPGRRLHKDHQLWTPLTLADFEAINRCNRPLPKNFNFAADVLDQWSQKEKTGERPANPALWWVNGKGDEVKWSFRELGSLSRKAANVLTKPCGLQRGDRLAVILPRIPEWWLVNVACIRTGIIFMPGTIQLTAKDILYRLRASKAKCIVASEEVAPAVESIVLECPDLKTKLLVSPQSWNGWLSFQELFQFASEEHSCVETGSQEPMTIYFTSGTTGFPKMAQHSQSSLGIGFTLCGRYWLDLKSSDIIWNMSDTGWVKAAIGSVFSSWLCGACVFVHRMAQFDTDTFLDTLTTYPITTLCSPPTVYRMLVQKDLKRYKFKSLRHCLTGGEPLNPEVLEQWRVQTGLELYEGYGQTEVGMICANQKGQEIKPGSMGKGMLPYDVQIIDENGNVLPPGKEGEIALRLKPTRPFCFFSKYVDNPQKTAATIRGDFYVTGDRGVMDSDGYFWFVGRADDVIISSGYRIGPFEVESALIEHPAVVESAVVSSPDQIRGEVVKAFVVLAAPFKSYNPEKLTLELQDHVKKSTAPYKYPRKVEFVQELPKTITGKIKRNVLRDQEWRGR
Sequence of IDH3G (P51553 whole entry): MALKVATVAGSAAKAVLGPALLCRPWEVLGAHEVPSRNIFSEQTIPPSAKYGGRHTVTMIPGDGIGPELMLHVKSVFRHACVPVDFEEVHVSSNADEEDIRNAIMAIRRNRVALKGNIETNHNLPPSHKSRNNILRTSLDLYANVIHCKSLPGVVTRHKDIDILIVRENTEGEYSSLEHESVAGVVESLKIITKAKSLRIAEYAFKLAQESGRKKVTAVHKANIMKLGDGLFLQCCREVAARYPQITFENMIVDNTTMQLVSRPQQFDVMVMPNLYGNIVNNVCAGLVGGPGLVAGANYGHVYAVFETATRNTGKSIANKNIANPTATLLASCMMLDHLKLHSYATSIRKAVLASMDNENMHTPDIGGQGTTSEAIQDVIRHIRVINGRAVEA
Sequence of TOMM20, Q15388 (Q15388 whole entry): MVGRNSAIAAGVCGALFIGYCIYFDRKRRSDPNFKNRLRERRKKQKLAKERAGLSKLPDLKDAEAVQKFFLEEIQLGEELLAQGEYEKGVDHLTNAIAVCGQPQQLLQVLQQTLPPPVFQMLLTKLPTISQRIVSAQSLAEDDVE
Sequence of PHB1, P35232 (P35232 whole entry): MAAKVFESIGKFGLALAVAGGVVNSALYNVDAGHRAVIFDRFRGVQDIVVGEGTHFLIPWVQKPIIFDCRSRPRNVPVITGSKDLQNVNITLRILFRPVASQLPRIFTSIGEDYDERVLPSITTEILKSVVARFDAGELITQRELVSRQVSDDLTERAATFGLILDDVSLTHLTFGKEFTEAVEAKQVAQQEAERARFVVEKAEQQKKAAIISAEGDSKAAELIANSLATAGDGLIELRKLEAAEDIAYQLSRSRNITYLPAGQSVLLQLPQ
Sequence of RMND1 (Q9NWS8 whole entry): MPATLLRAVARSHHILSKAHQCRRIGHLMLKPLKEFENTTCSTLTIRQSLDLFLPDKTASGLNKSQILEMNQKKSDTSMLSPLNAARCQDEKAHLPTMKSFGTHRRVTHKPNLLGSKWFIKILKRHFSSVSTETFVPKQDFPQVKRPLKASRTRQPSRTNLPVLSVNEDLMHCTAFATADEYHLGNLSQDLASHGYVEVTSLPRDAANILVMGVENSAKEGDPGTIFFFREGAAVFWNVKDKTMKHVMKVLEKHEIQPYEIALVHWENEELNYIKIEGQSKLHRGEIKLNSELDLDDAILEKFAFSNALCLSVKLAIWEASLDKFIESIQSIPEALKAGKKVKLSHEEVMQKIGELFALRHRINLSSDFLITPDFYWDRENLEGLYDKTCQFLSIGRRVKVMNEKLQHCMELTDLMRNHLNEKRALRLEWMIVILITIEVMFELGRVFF
Sequence of ADCK1 (Q86TW2 whole entry): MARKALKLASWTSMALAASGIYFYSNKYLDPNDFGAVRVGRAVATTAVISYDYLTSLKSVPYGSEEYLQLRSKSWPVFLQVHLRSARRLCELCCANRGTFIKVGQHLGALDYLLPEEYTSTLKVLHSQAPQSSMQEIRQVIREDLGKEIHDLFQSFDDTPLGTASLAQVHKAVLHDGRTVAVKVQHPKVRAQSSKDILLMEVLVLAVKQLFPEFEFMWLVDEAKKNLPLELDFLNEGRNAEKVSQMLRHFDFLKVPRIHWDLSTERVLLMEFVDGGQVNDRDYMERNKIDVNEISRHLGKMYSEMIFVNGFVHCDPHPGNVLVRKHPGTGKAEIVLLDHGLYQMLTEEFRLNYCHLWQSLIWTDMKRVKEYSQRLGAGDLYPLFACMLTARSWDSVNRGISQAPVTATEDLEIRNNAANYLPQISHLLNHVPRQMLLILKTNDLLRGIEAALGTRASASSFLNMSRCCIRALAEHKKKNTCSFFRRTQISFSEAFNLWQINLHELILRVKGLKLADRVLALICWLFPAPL
Sequence of SDHA (P31040 whole entry): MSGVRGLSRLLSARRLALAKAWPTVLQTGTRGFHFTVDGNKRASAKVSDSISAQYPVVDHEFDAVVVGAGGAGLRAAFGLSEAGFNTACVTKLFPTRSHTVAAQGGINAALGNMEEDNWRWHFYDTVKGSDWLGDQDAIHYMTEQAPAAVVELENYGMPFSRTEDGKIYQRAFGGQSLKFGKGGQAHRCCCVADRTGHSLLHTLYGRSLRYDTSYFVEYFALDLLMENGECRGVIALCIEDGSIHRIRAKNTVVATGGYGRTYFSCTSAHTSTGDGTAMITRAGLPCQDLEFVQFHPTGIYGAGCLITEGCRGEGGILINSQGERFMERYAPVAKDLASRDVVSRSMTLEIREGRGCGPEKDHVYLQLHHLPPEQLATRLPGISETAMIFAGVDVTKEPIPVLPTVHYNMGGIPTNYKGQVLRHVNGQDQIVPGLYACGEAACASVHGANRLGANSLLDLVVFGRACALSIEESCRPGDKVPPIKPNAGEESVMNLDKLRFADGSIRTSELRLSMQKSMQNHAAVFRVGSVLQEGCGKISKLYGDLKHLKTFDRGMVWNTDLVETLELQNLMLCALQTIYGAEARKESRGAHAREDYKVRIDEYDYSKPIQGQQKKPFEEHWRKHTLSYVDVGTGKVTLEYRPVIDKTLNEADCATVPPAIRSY
Sequence of NOCT (Q9UK39 whole entry): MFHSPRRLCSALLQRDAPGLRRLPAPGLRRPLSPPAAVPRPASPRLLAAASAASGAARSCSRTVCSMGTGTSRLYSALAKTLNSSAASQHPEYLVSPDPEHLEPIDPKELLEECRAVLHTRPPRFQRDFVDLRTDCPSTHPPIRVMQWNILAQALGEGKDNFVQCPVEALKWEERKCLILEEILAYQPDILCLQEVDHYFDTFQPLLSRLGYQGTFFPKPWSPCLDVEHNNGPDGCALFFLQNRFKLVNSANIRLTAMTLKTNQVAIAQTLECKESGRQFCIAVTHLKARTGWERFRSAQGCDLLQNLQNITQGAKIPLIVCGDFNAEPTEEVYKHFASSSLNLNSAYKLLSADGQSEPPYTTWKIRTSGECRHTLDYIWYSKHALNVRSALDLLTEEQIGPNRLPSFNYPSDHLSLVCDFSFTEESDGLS

In the case of HSPD1, P10809, the cross-linked residues entry in the assay with ACACA was “K58 - K2167”; with COX7C, “K58 - K34”; with HSDL2, “K418 - K304”; with IDH3G, “K31 - K214”.

For the substance NDUFC1, O43677, the cross-linked residues entry in the assay with ADCK1 is listed as “K28 - K325”.

As to HADHA, P40939, in the assay with ALDH3A2, the cross-linked residues entry was “K254 - M1”.

Take GUF1, Q8N442: the cross-linked residues result with APOO is “K351 - K27”.

Consider ATP5PD, O75947, for which, in the assay with ATP5PF, the cross-linked residues entry was “K63 - K79”.

Regarding DHX30, Q7L2E3, in the assay with COQ3, the cross-linked residues result was “K303 - K196”.

Take ACADM, P11310: the cross-linked residues result in the assay with GUF1 is reported as “K144 - K664”.

For BCL2, P10415, the cross-linked residues entry with HADHA was “M1 - K254”.

For TOMM20, Q15388, in the assay with MTRF1L, the cross-linked residues entry was “K56 - K74”.

Take ALDH4A1, P30038: in the assay with NOCT, the cross-linked residues result was “K93 - M1”.

With VDAC1, P21796, the cross-linked residues entry in the assay with OGDH was “K61 - K999”.

On to PDHA1, P08559, for which the cross-linked residues entry with OGDHL is on record as “K40 - K525”.

For NDUFV3, P56181, the cross-linked residues entry in the assay with PDSS1 was “M1 - K91”.

As for PHB1, P35232, the cross-linked residues result with PHB2 was “K202 - K216”.

PMPCB, O75439: in the assay with PMPCA, the cross-linked residues entry is recorded as “K148 - K64”.

As for COX5B, P10606, in the assay with PRDX6, the cross-linked residues result was “K57 - K63”.

As to BCKDHB, P21953, the cross-linked residues entry with RMND1 is “K381 - K145”.

As to VDAC2, P45880, the cross-linked residues entry with SAMM50 is reported as “K74 - G2”.

As to SNAP29, O95721, the cross-linked residues result with SDHA is “K124 - K517”.

With MACROD1, Q9BQ69, the cross-linked residues result with SIRT3 is given as “K99 - K399”.

Turning to BPHL, Q86WA6, the cross-linked residues result with SLC25A19 is on record as “V2 - V2”.

Consider ATP5F1D, P30049, for which the cross-linked residues entry in the assay with SPRYD4 was “K136 - K33”.

Regarding ACSM4, P0C7M7, the cross-linked residues result in the assay with TBRG4 is “K542 - K576”.

For ACACB, O00763, in the assay with TUFM, the cross-linked residues result is given as “K1705 - K259”.
